Laboratory results published in the supplement of paper PMC6089552.
In all, about 3,200 compounds went through this assay and about 300 (9.4%) showed activity. The sample holds actives, similar compounds and a random draw of the others, so the mix is not that of the screen.

Tested on: A673/TR/shEF
Assay: cell viability (LOESS-normalised, relative to median of negative controls) (log2 ratio); higher = more viable cells (less compound effect), active = hit call of the paper (over 3 MAD below the median)
Details: treatment time: 72 h
Summary of the method: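 A673/TR/shEF Ewing sarcoma cells (1,500 per well, 384-well plates) were grown with or without doxycycline to induce EWS-FLI1 shRNA knockdown, starting 24 h before compounds. Library compounds at two or more concentrations, with DMSO controls, were added for three days. Cell viability was read by CellTiter-Glo luminescence on an Envision reader, then LOESS-corrected per plate, divided by the median of negative controls and log2-transformed. Hits were wells at least three median absolute deviations from the median of all screened wells.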

[1] = 0.25 µM, library screen: screen1, EWS-FLI1 expression: high (no doxycycline)
[2] = 0.25 µM, library screen: screen1, EWS-FLI1 expression: low (doxycycline-induced shRNA knockdown)
[3] = 2.5 µM, library screen: screen1, EWS-FLI1 expression: high (no doxycycline)
[4] = 2.5 µM, library screen: screen1, EWS-FLI1 expression: low (doxycycline-induced shRNA knockdown)
[5] = 0.25 µM, library screen: screen2, EWS-FLI1 expression: high (no doxycycline)
[6] = 0.25 µM, library screen: screen2, EWS-FLI1 expression: low (doxycycline-induced shRNA knockdown)
[7] = 2.5 µM, library screen: screen2, EWS-FLI1 expression: high (no doxycycline)
[8] = 2.5 µM, library screen: screen2, EWS-FLI1 expression: low (doxycycline-induced shRNA knockdown)
[9] = 0.103 µM, library screen: screen3, EWS-FLI1 expression: high (no doxycycline)
[10] = 0.103 µM, library screen: screen3, EWS-FLI1 expression: low (doxycycline-induced shRNA knockdown)
[11] = 0.308 µM, library screen: screen3, EWS-FLI1 expression: high (no doxycycline)
[12] = 0.308 µM, library screen: screen3, EWS-FLI1 expression: low (doxycycline-induced shRNA knockdown)
[13] = 0.926 µM, library screen: screen3, EWS-FLI1 expression: high (no doxycycline)
[14] = 0.926 µM, library screen: screen3, EWS-FLI1 expression: low (doxycycline-induced shRNA knockdown)
[15] = 2.8 µM, library screen: screen3, EWS-FLI1 expression: high (no doxycycline)
[16] = 2.8 µM, library screen: screen3, EWS-FLI1 expression: low (doxycycline-induced shRNA knockdown)
[17] = 8.3 µM, library screen: screen3, EWS-FLI1 expression: high (no doxycycline)
[18] = 8.3 µM, library screen: screen3, EWS-FLI1 expression: low (doxycycline-induced shRNA knockdown)
[19] = 25 µM, library screen: screen3, EWS-FLI1 expression: high (no doxycycline)
[20] = 25 µM, library screen: screen3, EWS-FLI1 expression: low (doxycycline-induced shRNA knockdown)

Measured: cell viability (log2)

CC1=C(C(=O)OCC2CCCO2)C(c2coc3ccccc3c2=O)C2=C(CCCC2=O)N1 (centres undefined)
inactive: [1] 0.0728 | [2] 0.022 | [3] 0.00147 | [4] 0.0061

COc1ccc2c(c1)OC1CC1(c1ccccc1OC)C2=O (centres undefined)
inactive: [1] 0.0685 | [2] 0.0535 | [3] 0.0294 | [4] 0.0412

COc1ccc(OC)c(CN2CCN(Cc3ccco3)CC2)c1
inactive: [1] 0.136 | [2] 0.00829 | [3] 0.0712 | [4] 0.0546

C=C1C[C@]23C[C@@]1(O)CC[C@H]2[C@@]12C=C[C@H](O)C(C)(C(=O)O1)[C@H]2[C@@H]3C(=O)O
inactive: [1] 0.0797 | [2] -0.049 | [3] 0.109 | [4] 0.00256

CC(C)C[C@H](NC(=O)[C@H](O)[C@H](N)Cc1ccccc1)C(=O)O
inactive: [5] 0.14 | [6] 0.0402 | [7] 0.0931 | [8] 0.0118

CC(C)C[C@H](NC(=O)[C@H](Cc1ccccc1)NC(=O)c1cnccn1)B(O)O
active: [9] -0.242 | [11] -2.56 | [12] -0.914 | [13] -3.95 | [14] -1.75 | [15] -4.24 | [16] -4.06 | [17] -4.26 | [18] -3.84 | [19] -4.26 | [20] -4.16
inactive: [10] -0.0845

CC(C)C[C@H](NC(=O)[C@@H](O)[C@H](N)Cc1ccccc1)C(=O)O
inactive: [5] 0.185 | [6] -0.00499 | [7] 0.106 | [8] 0.0581

O=C(Nc1ccccc1Cl)C1c2ccccc2Oc2ccccc21
inactive: [1] 0.0923 | [2] 0.0427 | [3] 0.118 | [4] 0.00942

COC1CCC2(C)C(CCC3C2CCC2(C)C(C(C)CCCC(C)C)CCC32)C1 (centres undefined)
inactive: [1] -0.00918 | [2] 0.0236 | [3] 0.0903 | [4] 0.091

CCN1CCCC(OC(=O)C(c2ccccc2)c2ccccc2)C1 (centres undefined)
inactive: [1] 0.0616 | [2] 0.0736 | [3] 0.223 | [4] -0.0423

CCCCOc1ccc(OCCCN2CCOCC2)cc1
inactive: [1] 0.172 | [2] 0.0279 | [3] 0.124 | [4] 0.0578

CCCCCCCCCC(=O)NC(CN1CCOCC1)C(O)c1ccccc1 (centres undefined)
active: [5] -0.53 | [6] -0.533 | [7] -1.39 | [8] -2.57

Cc1ccc(C(=O)NCCSc2ccccn2)cc1
inactive: [1] 0.109 | [2] 0.00816 | [3] 0.117 | [4] -0.0564

Cn1cnnc1SCC(=O)N1c2ccccc2C(C)(c2ccccc2)CC1(C)C (centres undefined)
inactive: [1] 0.078 | [2] 0.058 | [3] 0.127 | [4] 0.198

C[C@@H]1CC[C@H]2[C@](C)(CO)[C@@H](O)CC[C@]2(C)[C@@]12CC[C@@](CO)(CCO)O2
inactive: [1] 0.0457 | [2] -0.0603 | [3] 0.0942 | [4] 0.112

CC(C)(C)c1onc(OCP(=O)(O)O)c1CC(N)C(=O)O (centres undefined)
inactive: [5] -0.0656 | [6] 0.0767 | [7] 0.0137 | [8] 0.0837

N=C(N)c1ccc(N)cc1
inactive: [5] 0.132 | [6] 0.0859 | [7] 0.0987 | [8] 0.121

N=C1C=CC(=C(c2ccc(N)cc2)c2ccc(N)cc2)C=C1
active: [1] -0.412 | [2] -0.563 | [3] -3.76 | [4] -3.35

CCOC(=O)c1ccc(N)cc1
inactive: [1] 0.113 | [2] 0.151 | [3] 0.0778 | [4] 0.18

CC(C)c1c(O)c(-c2cc3c(c(C(C)C)c2O)CCC2C(C)(C)CCCC32C)cc2c1CCC1C(C)(C)CCCC21C (centres undefined)
inactive: [1] 0.108 | [2] 0.109 | [3] 0.0993 | [4] 0.112

COc1c(C)c2c(c(O)c1C/C=C(\C)CCC(=O)OCCN1CCOCC1)C(=O)OC2
active: [19] -0.48 | [20] -0.33
inactive: [9] 0.051 | [10] 0.0315 | [11] 0.00041 | [12] 0.00916 | [13] -0.00635 | [14] 0.0426 | [15] 0.0529 | [16] 0.0135 | [17] -0.0785 | [18] 0.0651

COc1c(C)c2c(c(O)c1C/C=C(\C)CCC(=O)O)C(=O)OC2
active: 25 µM, library screen: screen2, EWS-FLI1 expression: high (no doxycycline) -0.533 | 25 µM, library screen: screen2, EWS-FLI1 expression: low (doxycycline-induced shRNA knockdown) -0.259 | [19] -0.488 | [20] -0.403
inactive: 0.025 µM, library screen: screen2, EWS-FLI1 expression: high (no doxycycline) 0.0161 | 0.025 µM, library screen: screen2, EWS-FLI1 expression: low (doxycycline-induced shRNA knockdown) 0.0434 | [9] 0.108 | [10] 0.173 | [1] 0.047 | [2] -0.0419 | [5] 0.0974 | [6] 0.108 | [11] 0.00407 | [12] 0.0569 | [13] 0.0822 | [14] 0.0245 | [3] 0.0367 | [4] 0.00349 | [7] 0.137 | [8] -0.00198 | [15] 0.147 | [16] 0.096 | [17] -0.0618 | [18] -0.0369
